Data taken from PubChem BioAssay (NCATS).
Values joined by “and” are separate entries in the source; they are usually repeats but may differ in a detail not shown here. Equal values may be shown once. Inconclusive results are not listed. Where a call stands in place of a potency, no number is given. A number with no mark means an inactive call. Active and inactive are the calls of the source. Calls come from the whole dose curve; as a rule, active = well fitted curve in the direction sought with a large enough effect; inconclusive = small, poorly fitted or top-dose-only effect, or another doubt; inactive = no such curve, though single readings can be large; an effect the other way counts as inactive or inconclusive.

How the values were obtained:
C33A = assay: Primary qHTS to identify gynecologic anti-cancer compounds using libraries of approved drugs and bioactive compounds (AID 1345084); settings: Gynecologic cancer cell panel viability, ATPlite luminescence, 48 h; series mostly up to 57.5 µM; note: nearly all actives have a fitted effect of over 55% in size; note: potency is the fitted concentration of half-maximal effect
Outline: (§1)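 In this quantitative HTS, cell killing is estimated from loss of ATP-dependent luciferase light. Cells see five compound concentrations over a 48 h exposure.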

CAOV3 = assay: as above; settings: Gynecologic cancer cell panel viability, ATPlite luminescence, 48 h; series mostly up to 57.5 µM
Outline: as §1

CASKI = assay: as above; settings: Gynecologic cancer cell panel viability, ATPlite luminescence, 48 h; series mostly up to 57.5 µM
Outline: as §1

Es-2 = assay: as above; settings: Gynecologic cancer cell panel viability, ATPlite luminescence, 48 h; series mostly up to 57.5 µM
Outline: as §1

Hek293T = assay: as above; settings: Gynecologic cancer cell panel viability, ATPlite luminescence, 48 h, control line for the selectivity index; series mostly up to 57.5 µM
Outline: as §1

SKOV3 = assay: as above; settings: Gynecologic cancer cell panel viability, ATPlite luminescence, 48 h; series mostly up to 57.5 µM
Outline: as §1

[1] = Drug repurposing screens with cells derived from glioblastoma tumor samples (AID 1345199); settings: GBM patient neurospheres viability, ATP luminescence, 48 h; note: nearly all actives have a fitted effect of over 40% in size; note: potency is the fitted concentration of half-maximal effect
Outline: (§2)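 Four patient lines of CD133+ GBM neurospheres were screened at several concentrations; hits were retested in those lines plus three slower-growing GBM lines, using 48-hour treatment and ATP-based viability.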

HeLa = assay: Primary qHTS to identify gynecologic anti-cancer compounds using libraries of approved drugs and bioactive compounds (AID 1345084); settings: Gynecologic cancer cell panel viability, ATPlite luminescence, 48 h; series mostly up to 57.5 µM; note: nearly all actives have a fitted effect of over 55% in size; note: potency is the fitted concentration of half-maximal effect
Outline: as §1

JEG-3 = assay: as above; settings: Gynecologic cancer cell panel viability, ATPlite luminescence, 48 h; series mostly up to 57.5 µM
Outline: as §1

OV90 = assay: as above; settings: Gynecologic cancer cell panel viability, ATPlite luminescence, 48 h; series mostly up to 57.5 µM
Outline: as §1

PA-1 = assay: as above; settings: Gynecologic cancer cell panel viability, ATPlite luminescence, 48 h; series mostly up to 57.5 µM
Outline: as §1

Tov-21-G = assay: as above; settings: Gynecologic cancer cell panel viability, ATPlite luminescence, 48 h; series mostly up to 57.5 µM
Outline: as §1

Tov112D = assay: as above; settings: Gynecologic cancer cell panel viability, ATPlite luminescence, 48 h; series mostly up to 57.5 µM
Outline: as §1

NIH3T3 = assay: qHTS assay to identify novel small-molecules to repurpose for Merkel cell carcinoma treatment (AID 1296009); settings: MCC and control cell lines, CellTiter-Glo viability, 72 h; at 44.8 µM (top of the series) unless noted; note: nearly all actives have a fitted effect of over 60% in size
Outline: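 Cells were incubated with compound for 72 hr at 37 degree celsius before CellTiter-Glo addition. Luminescence was normalized with no-cell wells as full cytotoxicity and DMSO as baseline.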

astro = assay: Drug repurposing screens with cells derived from glioblastoma tumor samples (AID 1345199); settings: viability, ATP luminescence, 48 h; series mostly up to 45.9 µM; note: nearly all actives have a fitted effect of over 40% in size; note: potency is the fitted concentration of half-maximal effect
Outline: as §2

[2] = qHTS assay to identify inhibitors of the type 1 interferon - major histocompatibility complex class I in skeletal muscle: Counter screen cell viability and HiBit confirmation (AID 1347412); settings: iHSKM muscle cells + IFN-b, HiBiT or CellTiter-Glo, 24 h, at 45.9 µM (top of the series); note: nearly all actives have a fitted effect of over 60% in size
Outline: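 Human myoblast knock-in line, 4.0 ng/ml IFN-beta stimulation, 24 h compound treatment. Endpoints: HiBiT lytic luminescence (HLA-B level) and CellTiter Glo (ATP). Dosing 12 concentrations, 3-fold steps, 46 uM highest final.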

[3] = at 45.9 µM (top of the series), tumour line B
[4] = at 46.1 µM (top of the series), tumour line C
[5] = at 45.9 µM (top of the series), tumour line D

With `C#C[C@]1(O)CC[C@H]2[C@@H]3CCc4cc(O)ccc4[C@H]3CC[C@@]21C` the Potency (C33A) was “inactive”, the Potency (CAOV3) was “inactive” and the Potency (CASKI) was “inactive”. The Potency (Es-2) was “inactive”, the Potency (Hek293T) was “inactive” and the Potency (SKOV3) was 35.5 µM (active). The activity, negative = cell killing [1, 3] was -15.9%, the activity, negative = cell killing [1, 4] was 2.3% and the Potency ([1]; tumour line A) was 12.6 µM (active).

For `CCCCN(CC)c1nc(C)nc2c1c(C)cn2-c1c(C)cc(C)cc1C`, the Potency (C33A) was “inactive”, the Potency (CASKI) was “inactive” and the Potency (Es-2) was “inactive”. The Potency (HeLa) was “inactive”, the Potency (Hek293T) was “inactive” and the Potency (JEG-3) was “inactive”. The Potency (OV90) was “inactive”, the Potency (PA-1) was “inactive” and the Potency (Tov-21-G) was “inactive”. For the same compound, the Potency (Tov112D) was “inactive”.

In the case of `CC1(C)S[C@@H]2[C@H](NC(=O)[C@H](N)c3ccc(O)cc3)C(=O)N2[C@H]1C(=O)O`, the outcome (NIH3T3) is reported as “inactive”, the Potency (CAOV3) is reported as “inactive” and the Potency (CASKI) is reported as “inactive”. The Potency (Es-2) was “inactive”, the Potency (HeLa) was “inactive” and the Potency (Hek293T) was “inactive”. For the same compound, the Potency (JEG-3) was “inactive”, the Potency (OV90) was “inactive” and the Potency (PA-1) was “inactive”. For the same compound, the Potency (SKOV3) was “inactive”, the Potency (Tov-21-G) was “inactive” and the Potency (Tov112D) was “inactive”. It also gave an activity, negative = cell killing [1, 3] of 2.03%, an activity, negative = cell killing [1, 5] of 3.17% and an activity, negative = cell killing ([1]; at 46 µM (top of the series), tumour line A) of -16.6%. The activity, negative = cell killing [1, 4] was -0.658% and the Potency (astro) was “inactive”.

For `O=C(O)c1cc(O)c(O)c(O)c1`, the Potency (C33A) was “inactive”, the Potency (CAOV3) was “inactive” and the Potency (CASKI) was “inactive”. For the same compound, the Potency (Es-2) was “inactive”, the Potency (HeLa) was “inactive” and the Potency (Hek293T) was “inactive”. The Potency (JEG-3) was “inactive”, the Potency (OV90) was “inactive” and the Potency (PA-1) was “inactive”. The Potency (Tov-21-G) was “inactive”, the Potency (Tov112D) was “inactive” and the activity, negative = cell killing [1, 3] was -10.4%. For the same compound, the activity, negative = cell killing [1, 5] was -20.6% and the activity, negative = cell killing [1, 4] was 20.7%.

For `CN(CCCOc1ccc(Cc2ccccc2)cc1)CCC(=O)O`, the outcome (NIH3T3) was “inactive”, the Potency (C33A) was “inactive” and the Potency (CAOV3) was “inactive”. The Potency (CASKI) was “inactive”, the Potency (Es-2) was “inactive” and the Potency (HeLa) was “inactive”. The Potency (Hek293T) was “inactive”, the Potency (JEG-3) was “inactive” and the Potency (OV90) was “inactive”. The Potency (PA-1) was “inactive”, the Potency (SKOV3) was “inactive” and the Potency (Tov-21-G) was “inactive”. The Potency (Tov112D) was “inactive”.

In the case of `CCNc1nc2c(ncn2[C@H]2C[C@H](O)[C@@H](CO)O2)c(=O)[nH]1`, the outcome (NIH3T3) is reported as “inactive”, the Potency (C33A) is reported as “inactive” and the Potency (CAOV3) is reported as “inactive”. The Potency (CASKI) was “inactive”, the Potency (Es-2) was “inactive” and the Potency (HeLa) was “inactive”. The Potency (Hek293T) was “inactive”, the Potency (JEG-3) was “inactive” and the Potency (OV90) was “inactive”. The Potency (PA-1) was “inactive”, the Potency (SKOV3) was “inactive” and the Potency (Tov-21-G) was “inactive”. For the same compound, the Potency (Tov112D) was “inactive”.

In the case of `CC1(C)[C@@H](O)CC[C@]2(C)[C@H]3C(=O)C=C4[C@@H]5C[C@@](C)(C(=O)O)CC[C@]5(C)CC[C@@]4(C)[C@]3(C)CC[C@@H]12`, the Potency (C33A) is reported as “inactive”, the Potency (CAOV3) is reported as “inactive” and the Potency (CASKI) is reported as “inactive”. For the same compound, the Potency (Es-2) was “inactive”, the Potency (HeLa) was “inactive” and the Potency (Hek293T) was “inactive”. The Potency (JEG-3) was “inactive”, the Potency (OV90) was “inactive” and the Potency (PA-1) was “inactive”. For the same compound, the Potency (SKOV3) was 3.16 µM (active), the Potency (Tov-21-G) was “inactive” and the Potency (Tov112D) was “inactive”. The activity, negative = cell killing [1, 3] was -26.1% and -10.2%, the activity, negative = cell killing [1, 5] was 9.17% and -11.9% and the activity, negative = cell killing [1, 4] was -0.581% and -19.2%.

In the case of `COC(=O)C1=C(C)NC(C)=C(C(=O)OC)C1c1cccc(NC(=O)NCCCN2CCC(c3cccc(OC)c3)CC2)c1`, the Potency (C33A) is reported as “inactive”, the Potency (CAOV3) is reported as 22.4 µM (active) and the Potency (Es-2) is reported as “inactive”. For the same compound, the Potency (HeLa) was “inactive”, the Potency (Hek293T) was “inactive” and the Potency (Tov-21-G) was “inactive”. The activity change, negative = inhibition ([2]; HiBiT) was -3.18% and the activity change, negative = inhibition ([2]; Viability) was -19.5%.
